Measured values from PubChem BioAssay (EPA / NIEHS).
Where a structure was tested more than once in an assay, its records may differ in their call. Activity calls are given as the source filed them. Rule for the calls: active = hit-call score of the fitted dose curve at least 0.9, where 1 is the maximum; inactive = score below 0.9.

experiment: CCTE_Shafer_MEA_acute_cross_correlation_area: CCTE's Neural Acute Assay for Area of Cross Correlation, Shafer Lab (AID 2284024);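 note: curves fitted for loss of cross-correlation area so actives lower synchrony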
Protocol: CCTE_Shafer_MEA_acute assay is conducted using Axion Biosystems 48 well microelectrode array (MEA) plates and Maestro recording system. Each well of the MEA plate contains a grid of 16 microelectrodes embedded in the culture surface. Electrically active cells, such as neurons, can be cultured over the electrodes, and electrical activity in these cells can be recorded extracellularly. The spontaneous firing of neurons is captured from each electrode on a microsecond timescale providing both temporally and spatially precise data. […] The CCTE_Shafer_MEA_acute assay uses primary cultures of rat cortical neurons. As these cultures mature over time, neural networks develop functional activity and form cohesive networks in which electrical activity can be highly coordinated. Baseline 40-minute recordings are made on days post-plating 13 or 15, followed by a secondary 40-minute recording after chemical exposure.CCTE_Shafer_MEA_acute_cross_correlation_area is a component of the CCTE_Shafer_MEA_acute assay. It measures the area under the well-wide pooled inter-electrode cross-correlation of action potential firing (not normalized to auto-correlations) within a window centered around 0 for the phase lag during a recording in a microelectrode array (MEA) using Axion Biosystems Maestro 768 channel amplifier with the AxIS adaptive spike detector. The recordings before and after chemical treatment are used to calculate a percent change in the cross correlation area in each well.Data from the assay component CCTE_Shafer_MEA_acute_cross_correlation_area was analyzed into 1 assay endpoint. This assay endpoint, CCTE_Shafer_MEA_acute_cross_correlation_area, was analyzed in the negative analysis fitting direction relative to DMSO as the negative control and baseline of activity. Using a type of functional reporter, gain or loss-of-signal activity can be used to understand electrical activity.
Spontaneous activity in the cortical cultures was recorded using an Axion Biosystems Maestro 768 channel amplifier and Axion Integrated Studios (AxIS) v1.8 (or later) software. The amplifier recorded from all channels simultaneously (gain = 1200 x; sampling rate = 12.5 kHz/channel): raw signals were filtered with a Butterworth band-pass filter (300-5000 Hz), which filters out slower local field potentials leaving only fast potentials, i.e., "spikes", arising from extracellular currents associated with action potentials (Pine 2006; Wheeler and Nam 2011). On-line spike detection of filtered signals was conducted with the AxIS adaptive spike detector, using a threshold of 8x the root mean squared (rms) noise on each channel. Any electrodes with rms noise levels greater than 5 uV were grounded (e.g., no data were recorded). Once grounded, an electrode was grounded for the duration of the experiment. All recordings were conducted at 37 C. Wells were deemed usable if on the day of the exposure >/= 10 electrodes were active (defined as >/= 5 spikes/min). On DIV 13 or 15, a minimum of three wells from one cortical culture preparation were treated with each compound (0.03-40 uM). Prior to recording baseline activity, each mwMEA plate was placed in the Maestro at 37 C and allowed to sit for 20 min while firing rates stabilized. Baseline activity (40 min) was recorded before the addition of each compound. An additional 40 min of spontaneous activity was recorded in the presence of each compound. Changes in network parameters relative to baseline were assessed following compound treatment.

Row | Structure (SMILES) | outcome | AC50
1 | c1cc[n+]2c(c1)-c1cccc[n+]1CC2 | inactive | –
2 | CC1(C)[C@@H](C=C(Cl)Cl)[C@@H]1C(=O)O[C@@H](C#N)c1ccc(F)c(Oc2ccccc2)c1 | – | 208 nM (active)
3 | COc1ccc(CO)cc1 | inactive | –
4 | O=C(O)CNCP(=O)(O)O | inactive | –
5 | CC1(C)[C@H](C(=O)O[C@H](C#N)c2cccc(Oc3ccccc3)c2)[C@@H]1C=C(Br)Br | – | 203 nM (active)
6 | Cc1ccc(OP(=O)(Oc2ccc(C)cc2)Oc2ccc(C)cc2)cc1 (tested in a mixture with another compound) | inactive | –
7 | O=[N+]([O-])O | inactive | 230 nM (active)
8 | CCCC[N+](CCCC)(CCCC)CCCC | – | 9.53 nM (active)
9 | Oc1ccc(C2(c3ccc(O)cc3)c3ccccc3-c3ccccc32)cc1 | – | 25.2 nM (active)
10 | CP(=O)(O)CC[C@H](N)C(=O)O | inactive | –
11 | C#CCN(C)[C@H](C)Cc1ccccc1 | inactive | –
12 | O=c1c2ccccc2c(=O)c2c1cc(Cl)c1[nH]c3c([nH]c12)c(Cl)cc1c(=O)c2ccccc2c(=O)c13 | inactive | –
13 | [Cd+2].[Cl-].[Cl-] | inactive | –
14 | CC1(C)[C@H](C=C(Cl)Cl)[C@@H]1C(=O)O[C@@H](C#N)c1cccc(Oc2ccccc2)c1 | – | 170 nM (active)
15 | CP(=O)(O)CCC(N)C(=O)O (stereo unspecified) | inactive | –
